Assay [1] in a line: antimalarial activity against Dd2 strain (AID 2302;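 active = growth inhibition above 50% at the single 2 µM test dose, taken to imply half-maximal potency below 2 µM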;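 note: 0% = DMSO untreated growth and 100% = chloroquine plus artemisinin killed control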). As to conditions: P. falciparum Dd2 in RBCs, LDH growth readout, 72 h; at 2 µM; stronger effect = higher value.
A short description of assay [2]: human hepatoma cell viability loss – ATP luminescence, cytotoxicity control for P. falciparum antimalarial project, primary screen (AID 2303;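 active = inhibition above 50%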;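 note: 0% = DMSO wells and 100% = digitonin-killed cells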). As to conditions: HepG2 viability, 24-48 h, at 10 µM, stronger effect = higher value.
Assay [3] addresses L-lactate dehydrogenase (Plasmodium falciparum (isolate CDC / Honduras)) (UniProt Q27743). Description: PfLDH activity inhibition – cell lysate, 3D7 strain, counter-screen for P. falciparum growth inhibition project (AID 2304).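 Note: 0% = vehicle and 100% = reference inhibitor.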 To be noted: P. falciparum 3D7 crude extract, LDH APAD/NBT absorbance; at 2 µM; stronger effect = higher value.
Assay [4] in a line: inhibition of 3D7 malaria parasite growth – strain 3D7 (AID 2306).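 Note: 0% = DMSO wells and 100% = chloroquine plus artemisinin control wells.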 As to conditions: P. falciparum 3D7 erythrocytic growth, LDH absorbance, 72 h; at 2 µM; stronger effect = higher value.
Assay [5] addresses Calcium-dependent protein kinase 1 (Plasmodium falciparum (isolate 3D7)) (UniProt P62344). Description: PfCDPK1 kinase inhibitors, biochemical, TCAMS library (AID 1159585; cut-off not given, nearly all actives have IC50 up to about 0.98 µM;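 note: inhibitors leave more ATP so luminescence rises with inhibition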). To be noted: recombinant PfCDPK1, Kinase-Glo ATP depletion luminescence.
The target in assay [6] is Plasmodium falciparum protein kinase 6 (PK6, PF3D7_1337100) (UniProt Q8IDW1). Description: PfPK6 kinase inhibitors, biochemical, TCAMS library (AID 1159586). As to conditions: recombinant PfPK6, Kinase-Glo ATP depletion luminescence.
In assay [7] the target is Protein kinase 7 (PK7), Plasmodium falciparum 3D7 (PF3D7_0213400) (UniProt Q7YTF7). Description: inhibition of Plasmodium PK7 catalytic activity – biochemical, TCAMS antimalarial set, Kinase-Glo luminescence (AID 1159587). As to conditions: recombinant PfPK7, Kinase-Glo ATP depletion luminescence.
Assay [8] deals with Calcium-dependent protein kinase 4 (Plasmodium falciparum (isolate 3D7)) (UniProt Q8IBS5). Nature of the assay: PfCDPK4 kinase inhibitors, biochemical, TCAMS library (AID 1159588; cut-off not given, nearly all actives have IC50 up to about 0.91 µM). To be noted: recombinant PfCDPK4, Kinase-Glo ATP depletion luminescence.

Unmarked numbers belong to inactive results. For part of these data: Measured potencies and affinities stand elsewhere. Active and inactive are the calls of the source. Unless noted, the rule behind the calls is not given here.

Calcium-dependent protein kinase 1 (Plasmodium falciparum (isolate 3D7)), sequence (P62344 whole entry, looked up): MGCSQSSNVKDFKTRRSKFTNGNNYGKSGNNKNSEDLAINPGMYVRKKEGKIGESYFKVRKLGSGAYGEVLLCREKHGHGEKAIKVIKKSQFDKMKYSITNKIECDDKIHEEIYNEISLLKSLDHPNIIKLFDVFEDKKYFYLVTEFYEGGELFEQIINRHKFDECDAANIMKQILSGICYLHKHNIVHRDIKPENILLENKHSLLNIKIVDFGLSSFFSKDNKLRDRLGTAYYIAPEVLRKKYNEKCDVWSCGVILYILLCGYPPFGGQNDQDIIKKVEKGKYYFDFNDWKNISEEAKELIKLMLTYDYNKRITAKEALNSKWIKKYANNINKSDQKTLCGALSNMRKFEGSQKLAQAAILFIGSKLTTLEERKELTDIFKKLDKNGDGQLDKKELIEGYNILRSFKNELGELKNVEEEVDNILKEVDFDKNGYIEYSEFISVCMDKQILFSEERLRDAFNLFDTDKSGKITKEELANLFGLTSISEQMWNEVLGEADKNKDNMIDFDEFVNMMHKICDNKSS
L-lactate dehydrogenase (Plasmodium falciparum (isolate CDC / Honduras)), sequence (Q27743 whole entry, looked up): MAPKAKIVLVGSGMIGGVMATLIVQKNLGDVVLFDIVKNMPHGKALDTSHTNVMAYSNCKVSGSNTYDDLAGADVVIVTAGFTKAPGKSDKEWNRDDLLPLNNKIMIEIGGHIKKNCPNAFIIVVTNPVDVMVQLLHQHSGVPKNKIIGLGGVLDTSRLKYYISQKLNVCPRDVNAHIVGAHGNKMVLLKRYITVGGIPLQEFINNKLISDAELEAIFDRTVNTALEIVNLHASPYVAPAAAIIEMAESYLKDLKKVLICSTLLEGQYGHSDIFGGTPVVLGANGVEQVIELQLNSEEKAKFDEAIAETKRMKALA
Calcium-dependent protein kinase 4 (Plasmodium falciparum (isolate 3D7)), sequence (Q8IBS5 whole entry, looked up): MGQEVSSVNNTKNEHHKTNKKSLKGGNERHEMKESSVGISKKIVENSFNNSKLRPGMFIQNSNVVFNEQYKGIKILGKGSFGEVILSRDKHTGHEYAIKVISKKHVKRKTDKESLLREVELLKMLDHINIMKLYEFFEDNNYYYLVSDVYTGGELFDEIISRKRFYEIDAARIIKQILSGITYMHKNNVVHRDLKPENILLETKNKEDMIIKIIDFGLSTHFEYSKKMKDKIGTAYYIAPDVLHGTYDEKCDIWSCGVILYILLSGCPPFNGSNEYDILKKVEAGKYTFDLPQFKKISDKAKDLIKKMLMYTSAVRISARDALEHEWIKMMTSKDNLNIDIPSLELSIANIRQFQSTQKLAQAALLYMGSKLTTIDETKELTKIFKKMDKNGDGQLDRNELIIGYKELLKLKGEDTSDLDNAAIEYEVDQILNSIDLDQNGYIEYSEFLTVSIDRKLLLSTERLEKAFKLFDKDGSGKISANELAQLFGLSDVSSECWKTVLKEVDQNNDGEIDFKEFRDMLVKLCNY
Protein kinase 7 (PK7), Plasmodium falciparum 3D7 (PF3D7_0213400), sequence (Q7YTF7 1-343): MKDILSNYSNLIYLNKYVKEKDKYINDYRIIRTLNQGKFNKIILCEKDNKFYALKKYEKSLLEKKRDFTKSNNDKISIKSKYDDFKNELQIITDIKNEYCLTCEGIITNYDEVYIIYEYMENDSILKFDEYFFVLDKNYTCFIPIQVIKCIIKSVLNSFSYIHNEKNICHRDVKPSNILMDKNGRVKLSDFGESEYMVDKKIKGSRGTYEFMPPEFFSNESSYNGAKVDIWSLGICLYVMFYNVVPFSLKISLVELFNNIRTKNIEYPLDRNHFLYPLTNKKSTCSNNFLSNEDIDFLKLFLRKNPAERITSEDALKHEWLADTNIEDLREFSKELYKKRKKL
Plasmodium falciparum protein kinase 6 (PK6, PF3D7_1337100), sequence (Q8IDW1 1-305): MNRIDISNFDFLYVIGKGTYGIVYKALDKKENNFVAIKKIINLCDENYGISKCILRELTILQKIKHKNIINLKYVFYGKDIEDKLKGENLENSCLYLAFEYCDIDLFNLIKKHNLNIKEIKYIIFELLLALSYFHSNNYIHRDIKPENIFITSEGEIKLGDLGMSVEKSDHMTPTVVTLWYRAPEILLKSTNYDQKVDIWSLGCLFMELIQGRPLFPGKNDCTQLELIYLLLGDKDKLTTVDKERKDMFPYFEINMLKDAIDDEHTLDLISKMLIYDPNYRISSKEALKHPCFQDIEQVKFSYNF

Consider `COc1cccc(Nc2nc(C)cc(NCc3ccc(-n4ccnc4)cc3)n2)c1`, for which the growth inhibition in assay [1] is 99% (active); in assay [4], 101% (active). The inhibition in assay [2] was -13%; in assay [3], -5%. The outcome in assay [5], in assay [6], in assay [7] and in assay [8] was inactive.
With `CC(C)(C)c1ccc(CNC(=O)c2ccc(-c3nc4ccc(Cl)cc4[nH]3)cc2)cc1`, the growth inhibition in assay [1] is 2%; in assay [4], 93% (active). In addition, the inhibition in assay [2] is 14%; in assay [3] it was -2%. The outcome in assay [5], in assay [6], in assay [7] and in assay [8] was inactive.
On to `CCOC(=O)c1ccc(NC(=O)Nc2ccc(Cn3ncc(N4CCCNCC4)c(Cl)c3=O)cc2)cc1`, for which the growth inhibition in assay [1] is 58% (active); in assay [4] it was 88% (active). The inhibition in assay [2] and in assay [3] was 2% in each case. Also, the result in assay [5], in assay [6], in assay [7] and in assay [8] was inactive.
As to `OC(CNc1cccc(Cl)c1)Cn1c2ccc(Cl)cc2c2cc(Cl)ccc21` (stereo not drawn), the growth inhibition is 33% in assay [1] and 95% (active) in assay [4]. The results for the inhibition in assay [2] and in assay [3] were 8% and 6%, respectively. The result in assay [5], in assay [6], in assay [7] and in assay [8] was inactive.
`CN(CCCCNC(=O)c1ccc(-c2ccccc2)cc1)C1CCc2c(O)cccc2C1` (stereo not drawn): the figures for the growth inhibition in assay [1] and in assay [4] were 21% and 102% (active), respectively. Moreover, the inhibition in assay [2] was 24%; in assay [3], 0%. Also, the result in assay [5], in assay [6], in assay [7] and in assay [8] was inactive.
Regarding `CCOC(=O)C1=C(C)N=c2sc(=Cc3cc(Cl)ccc3O)c(=O)n2C1c1ccc(OC)cc1` (stereo not drawn), the growth inhibition in assay [1] is 65% (active); in assay [4] it was 99% (active). In addition, the inhibition in assay [2] was -6%; in assay [3] it was -3%. The outcome in assay [5], in assay [6], in assay [7] and in assay [8] was inactive.
As for `CCCCOc1ccc(CNCCCCCCNCc2ccc(OCCCC)c3ccccc23)c2ccccc12`, the growth inhibition was 49% in assay [1] and 81% (active) in assay [4]. Further, the figures for the inhibition in assay [2] and in assay [3] were 100% (active) and 2%, respectively. Moreover, the outcome in assay [5], in assay [6], in assay [7] and in assay [8] was inactive.
As to `Cc1cc(N2CCC(N(C)C)C2)nc(Nc2ccc(Cl)cc2)n1` (stereo not drawn), the results for the growth inhibition in assay [1] and in assay [4] were 17% and 99% (active), respectively. Further, the figures for the inhibition in assay [2] and in assay [3] were 11% and 2%, respectively. Moreover, the result in assay [5], in assay [6], in assay [7] and in assay [8] was inactive.
For `CC1(C)N=C(N)N=C(N)N1c1ccc(Br)cc1`, the values for the growth inhibition in assay [1] and in assay [4] were 4% and 94% (active), respectively. In addition, the inhibition in assay [2] is 52% (active); in assay [3], 0%. The outcome in assay [5], in assay [6], in assay [7] and in assay [8] was inactive.
In the case of `CN(CCc1ccccn1)Cc1ccc(-c2ccc(-c3nc4ccccc4[nH]3)s2)cc1`, the growth inhibition was 48% in assay [1] and 100% (active) in assay [4]. For the same molecule, the inhibition in assay [2] was 29%; in assay [3], 6%. The result in assay [5], in assay [6], in assay [7] and in assay [8] was inactive.
`CCNc1cc(C(=O)N[C@@H](Cc2ccccc2)[C@H](O)CNC(C)C)cc(N2CC(c3ccccc3)CCS2(=O)=O)c1` (stereo partly drawn): the growth inhibition was 99% (active) in assay [1] and 98% (active) in assay [4]. For the same molecule, the inhibition is 0% in assay [2] and -1% in assay [3]. The result in assay [5], in assay [6], in assay [7] and in assay [8] was inactive.
Turning to `COc1ccc(-c2nc(NC(=O)Cc3coc4cc(OC)ccc34)sc2C)cc1`, the growth inhibition in assay [1] is 77% (active); in assay [4], 100% (active). For the same molecule, the inhibition in assay [2] was 9%; in assay [3], -2%. The result in assay [5], in assay [6], in assay [7] and in assay [8] was inactive.
As to `COc1c(C2=CCN(CCCCNC(=O)c3ccc(-c4ccc(C#N)cc4)cc3)CC2)ccc2c1CCCC2`, the values for the growth inhibition in assay [1] and in assay [4] were 82% (active) and 94% (active), respectively. Moreover, the values for the inhibition in assay [2] and in assay [3] were 44% and 7%, respectively. Further, the result in assay [5], in assay [6], in assay [7] and in assay [8] was inactive.
Take `COc1cccc(C(=O)Nc2nonc2-c2ccc(OC)c(OC)c2)c1`: the growth inhibition in assay [1] was 50% (active); in assay [4], 97% (active). Moreover, the inhibition is 7% in assay [2] and -8% in assay [3]. Also, the outcome in assay [5], in assay [6], in assay [7] and in assay [8] was inactive.
Take `CCCn1cc2c(ccc3nc(N)nc(N)c32)n1`: the growth inhibition in assay [1] is 0%; in assay [4] it was 95% (active). Also, the values for the inhibition in assay [2] and in assay [3] were 65% (active) and 5%, respectively. Also, the result in assay [5], in assay [6], in assay [7] and in assay [8] was inactive.
In the case of `CC(C)(C)c1ccc(CN2CCC(CNC(=O)c3cc(-c4cccc(Cl)c4)cs3)C2)cc1` (stereo not drawn), the growth inhibition in assay [1] is 83% (active); in assay [4] it was 101% (active). The inhibition in assay [2] is 44%; in assay [3] it was 1%. Further, the outcome in assay [5], in assay [6], in assay [7] and in assay [8] was inactive.
In the case of `CCc1c(C)nc(-n2nc(C)cc2NC(=O)C2c3ccccc3Oc3ccccc32)[nH]c1=O`, the results for the growth inhibition in assay [1] and in assay [4] were 80% (active) and 89% (active), respectively. Also, the inhibition in assay [2] was 37%; in assay [3], 1%. Further, the result in assay [5], in assay [6], in assay [7] and in assay [8] was inactive.
`O=C(Nc1ccc(-c2csc3nccn23)cc1)c1ccc(Cl)cc1`: the growth inhibition was 50% (active) in assay [1] and 100% (active) in assay [4]. Moreover, the inhibition in assay [2] is 54% (active); in assay [3] it was -5%. In addition, the result in assay [5], in assay [6], in assay [7] and in assay [8] was inactive.
With `COC(=O)c1cccc(NC(=O)NC2CCN(c3ccnc(Nc4ccc(OC)cc4)n3)C2)c1` (stereo not drawn), the growth inhibition in assay [1] is 65% (active); in assay [4], 99% (active). Also, the inhibition in assay [2] was 1%; in assay [3], -3%. For the same molecule, the outcome in assay [5], in assay [6], in assay [7] and in assay [8] was inactive.
As for `CCCCN=C(N)Nc1ccc(OCCCOc2ccc(NC(N)=NCCCC)cc2)cc1`, the results for the growth inhibition in assay [1] and in assay [4] were 97% (active) and 96% (active), respectively. In addition, the inhibition in assay [2] is 15%; in assay [3] it was 4%. The outcome in assay [5], in assay [6], in assay [7] and in assay [8] was inactive.
With `CC(C)C[C@H](Nc1ccnc(NCC2CCCCC2)n1)C(=O)NCCOc1ccccc1`, the figures for the growth inhibition in assay [1] and in assay [4] were 73% (active) and 89% (active), respectively. For the same molecule, the figures for the inhibition in assay [2] and in assay [3] were 37% and 3%, respectively. Further, the result in assay [5], in assay [6], in assay [7] and in assay [8] was inactive.
